{
  "source": "PubChem BioAssay (NCATS)",
  "key": {"[1]": {"target": "Lethal(3)malignant brain tumor-like protein 1 (Homo sapiens) (UniProt Q9Y468)", "sequence (Q9Y468 whole entry, looked up)": "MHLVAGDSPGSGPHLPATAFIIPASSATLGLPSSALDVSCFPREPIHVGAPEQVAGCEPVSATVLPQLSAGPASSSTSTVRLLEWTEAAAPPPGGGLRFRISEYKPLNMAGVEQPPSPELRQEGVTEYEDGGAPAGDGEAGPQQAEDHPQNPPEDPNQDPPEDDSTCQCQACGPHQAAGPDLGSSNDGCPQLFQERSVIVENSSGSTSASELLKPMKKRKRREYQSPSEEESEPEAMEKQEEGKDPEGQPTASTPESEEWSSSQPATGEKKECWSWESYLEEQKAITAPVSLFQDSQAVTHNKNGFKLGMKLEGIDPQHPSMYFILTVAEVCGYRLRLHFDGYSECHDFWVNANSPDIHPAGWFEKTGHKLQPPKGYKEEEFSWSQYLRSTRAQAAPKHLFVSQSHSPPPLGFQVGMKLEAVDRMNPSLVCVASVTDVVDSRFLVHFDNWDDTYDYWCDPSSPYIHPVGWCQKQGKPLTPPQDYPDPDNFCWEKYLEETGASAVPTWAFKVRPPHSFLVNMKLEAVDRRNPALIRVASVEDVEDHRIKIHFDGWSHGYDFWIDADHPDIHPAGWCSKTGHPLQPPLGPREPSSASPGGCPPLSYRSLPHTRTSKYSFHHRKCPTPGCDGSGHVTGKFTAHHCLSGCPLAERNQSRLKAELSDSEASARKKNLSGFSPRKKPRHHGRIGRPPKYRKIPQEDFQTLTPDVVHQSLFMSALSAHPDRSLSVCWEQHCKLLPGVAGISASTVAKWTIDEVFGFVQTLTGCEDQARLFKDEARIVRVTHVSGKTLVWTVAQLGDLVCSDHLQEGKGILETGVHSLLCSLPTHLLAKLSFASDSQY", "test": "qHTS Assay for the Inhibitors of L3MBTL1: Hit Validation (AID 540279); also: potency is read from the fitted curve at half-maximal effect; nearly all actives have a fitted effect of over 70% in size", "details": "L3MBTL1 methyl-lysine binding inhibition, biochemical qHTS", "method_in_brief": "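L3MBTL1 (50 nM final) preformed 30 min with biotinylated H3(1-15)K9me1 peptide (75 nM), then compound 30 min at room temperature. Streptavidin donor and nickel chelate acceptor AlphaScreen beads (10 ug/mL each final) added for 30 min before read.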"}, "[2]": {"test": "qHTS Assay for the Inhibitors of L3MBTL1: Hit Validationin AlphaScreen Counterscreen (AID 602224)", "method_in_brief": "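AlphaScreen signal was read after compounds, 1 nM biotin-His6 peptide and 10 ug/mL each of streptavidin donor and nickel acceptor beads incubated 30 min at room temperature in darkness, following a 15 min compound–peptide preincubation.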"}, "[3]": {"target": "Flap endonuclease 1 (Homo sapiens) (UniProt P39748)", "test": "qHTS Assay for the Inhibitors of FEN1: Confirmatory Assay for Cherry-picked Compounds (AID 720498); also: potency is read from the fitted curve at half-maximal effect; nearly all actives have a fitted effect of over 60% in size", "details": "FEN1 flap cleavage, TAMRA/BHQ2 fluorogenic DNA substrate", "method_in_brief": "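Human FEN1 (10 nM reagent) was preincubated with compounds for 15 min at room temperature, then 50 nM final double-flap DNA substrate (5'-TAMRA flap, BHQ-2 quencher strand) was added. Fluorescence (ex 525/em 598 nm) was read at 0 and 15 min.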"}, "[4]": {"target": "DNA polymerase eta (Homo sapiens) (UniProt Q9Y253)", "test": "qHTS for Inhibitors of Polymerase Eta: Confirmatory Assay for Cherry-picked Compounds (AID 720502); also: potency is read from the fitted curve at half-maximal effect", "details": "Pol eta primer extension, TAMRA/BHQ fluorescence, 10 min", "method_in_brief": "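Enzyme at 10 nM is mixed with pin-transferred compound and left 15 min at room temperature. Substrate (50 nM final) is then added, and plates are read at 0 min and after 10 min.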"}, "[5]": {"target": "RecQ-like DNA helicase BLM (Homo sapiens) (UniProt P54132)", "test": "qHTS for Inhibitors of WRN Helicase: BLM Helicase Counterscreen for WRN Inhibitors (AID 720503); also: nearly all actives have a fitted effect of over 60% in size", "method_in_brief": "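Reactions were started with 100 nM DNA substrate and 2 mM ATP (final) after compound and 1 nM BLM stood 15 min at room temperature in Tris-HCl pH 8.0 buffer with NaCl, MgCl2, DTT and Tween-20. Two red-fluorescence reads 15 min apart were normalized against DMSO and no-enzyme wells.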"}, "[6]": {"target": "DNA dC->dU-editing enzyme APOBEC-3G (Homo sapiens) (UniProt Q9HC16)", "sequence (Q9HC16 whole entry, looked up)": "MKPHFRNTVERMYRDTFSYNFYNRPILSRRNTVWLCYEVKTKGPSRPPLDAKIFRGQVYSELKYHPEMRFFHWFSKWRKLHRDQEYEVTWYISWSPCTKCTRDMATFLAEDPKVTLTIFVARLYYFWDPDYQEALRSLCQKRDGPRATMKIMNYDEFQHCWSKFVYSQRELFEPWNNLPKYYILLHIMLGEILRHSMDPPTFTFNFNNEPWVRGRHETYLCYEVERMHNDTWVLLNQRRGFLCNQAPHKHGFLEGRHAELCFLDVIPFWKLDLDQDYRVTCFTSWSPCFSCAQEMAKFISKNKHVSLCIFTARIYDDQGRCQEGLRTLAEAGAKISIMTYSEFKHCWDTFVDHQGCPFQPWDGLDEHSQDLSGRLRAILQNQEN", "test": "qHTS for inhibitors of Vif-A3G interactions: Validation (AID 588379)", "method_in_brief": "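Yellow fluorescence (Ex 488, Em 500-530) of Vif-coexpressing HeLa A3G-eYFP cells, scanned by Acumen cytometer, reports blocked A3G degradation. Cells plated at 700/well overnight at 37 deg C before compound addition, then a further overnight compound incubation at 37 deg C.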"}, "[7]": {"target": "Luciferin 4-monooxygenase (Photinus pyralis) (UniProt P08659)", "sequence (P08659 whole entry, looked up)": "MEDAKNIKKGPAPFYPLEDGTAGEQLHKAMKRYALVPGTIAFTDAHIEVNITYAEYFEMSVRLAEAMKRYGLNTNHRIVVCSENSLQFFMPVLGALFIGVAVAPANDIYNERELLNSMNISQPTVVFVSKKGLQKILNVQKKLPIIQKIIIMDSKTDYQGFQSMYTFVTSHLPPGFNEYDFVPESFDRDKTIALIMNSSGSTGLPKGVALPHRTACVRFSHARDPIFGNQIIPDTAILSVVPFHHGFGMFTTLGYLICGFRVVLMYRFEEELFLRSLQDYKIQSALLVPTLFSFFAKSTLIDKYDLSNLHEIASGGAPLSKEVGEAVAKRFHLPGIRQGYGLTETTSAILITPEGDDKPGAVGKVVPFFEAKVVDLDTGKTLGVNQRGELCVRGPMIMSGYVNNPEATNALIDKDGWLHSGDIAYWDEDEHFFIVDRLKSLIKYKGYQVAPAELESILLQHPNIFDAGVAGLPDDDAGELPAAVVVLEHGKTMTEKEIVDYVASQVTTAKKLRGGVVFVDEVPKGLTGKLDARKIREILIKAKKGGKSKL", "test": "Biochemical firefly luciferase enzyme assay for NPC (AID 624030); also: series mostly up to about 59 µM; nearly all actives have a fitted effect of over 70% in size", "method_in_brief": "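Purified P. pyralis luciferase at 10 nM in 50 mM Tris Acetate (final), luminescence read within 5 minutes of enzyme addition to compounds. Activity normalised to PTC124 versus DMSO; concentration-response curves classed by r2, magnitude and activity.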"}, "[8]": {"target": "Androgen receptor (Homo sapiens) (UniProt P10275)", "sequence (P10275 whole entry, looked up)": "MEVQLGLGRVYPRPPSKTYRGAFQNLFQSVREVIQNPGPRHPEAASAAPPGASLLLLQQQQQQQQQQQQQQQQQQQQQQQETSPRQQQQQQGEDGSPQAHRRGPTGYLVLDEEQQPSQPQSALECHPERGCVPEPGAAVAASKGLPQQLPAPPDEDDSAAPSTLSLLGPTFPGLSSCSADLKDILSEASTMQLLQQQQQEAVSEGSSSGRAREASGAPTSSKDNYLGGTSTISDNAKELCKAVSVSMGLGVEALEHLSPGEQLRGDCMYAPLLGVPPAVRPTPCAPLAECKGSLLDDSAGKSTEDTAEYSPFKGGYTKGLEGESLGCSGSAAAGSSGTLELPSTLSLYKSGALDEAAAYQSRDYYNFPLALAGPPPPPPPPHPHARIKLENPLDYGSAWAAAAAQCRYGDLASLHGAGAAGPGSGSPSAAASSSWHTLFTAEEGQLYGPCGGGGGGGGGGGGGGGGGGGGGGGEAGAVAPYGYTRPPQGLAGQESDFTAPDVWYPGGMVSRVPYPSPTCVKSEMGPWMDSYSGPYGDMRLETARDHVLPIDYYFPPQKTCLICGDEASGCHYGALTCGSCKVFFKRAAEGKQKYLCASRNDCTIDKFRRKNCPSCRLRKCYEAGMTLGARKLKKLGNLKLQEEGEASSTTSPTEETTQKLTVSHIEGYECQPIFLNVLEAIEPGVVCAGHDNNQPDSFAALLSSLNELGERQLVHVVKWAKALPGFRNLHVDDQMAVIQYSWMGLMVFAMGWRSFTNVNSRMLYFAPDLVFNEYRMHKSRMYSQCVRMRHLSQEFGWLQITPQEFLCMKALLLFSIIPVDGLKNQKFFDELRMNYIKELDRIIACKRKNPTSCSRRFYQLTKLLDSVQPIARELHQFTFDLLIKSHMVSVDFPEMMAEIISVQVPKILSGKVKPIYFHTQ", "test": "qHTS assay for small molecule agonists of androgen receptor signaling (AID 588515; active = well fitted curve in the direction sought with a large enough effect in the signal ratio, with a control signal flat; the % refers to the signal ratio)", "details": "AR-UAS-bla HEK293, beta-lactamase ratio, agonist 16 h; activation: hits give high values", "method_in_brief": "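Stimulation of an AR-responsive β-lactamase reporter in GripTite HEK293 cells was measured after 16 h compound exposure at 37 °C, via CCF4 fluorescence after 2 h RT. EC50 from Hill fits, normalized to R1881 at 30 nM.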"}, "[9]": {"target": "Androgen receptor (Homo sapiens) (UniProt P10275)", "test": "qHTS assay for small molecule antagonists of androgen receptor signaling (AID 588516; active = well fitted curve in the direction sought with a large enough effect in the signal ratio, with a control signal flat, not every such curve was filed as active; the % refers to the signal ratio)", "method_in_brief": "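AR-UAS-bla GripTite HEK 293 cells (2000/well) treated with compound titrations plus 10 nM R1881 for 16 h at 37C. Beta-lactamase read by CCF4 FRET (460/530 nm); IC50 from Hill fits, normalized to R1881 and DMSO control wells.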"}, "[10]": {"target": "Glucocorticoid receptor (Homo sapiens) (UniProt P04150)", "sequence (P04150 whole entry, looked up)": "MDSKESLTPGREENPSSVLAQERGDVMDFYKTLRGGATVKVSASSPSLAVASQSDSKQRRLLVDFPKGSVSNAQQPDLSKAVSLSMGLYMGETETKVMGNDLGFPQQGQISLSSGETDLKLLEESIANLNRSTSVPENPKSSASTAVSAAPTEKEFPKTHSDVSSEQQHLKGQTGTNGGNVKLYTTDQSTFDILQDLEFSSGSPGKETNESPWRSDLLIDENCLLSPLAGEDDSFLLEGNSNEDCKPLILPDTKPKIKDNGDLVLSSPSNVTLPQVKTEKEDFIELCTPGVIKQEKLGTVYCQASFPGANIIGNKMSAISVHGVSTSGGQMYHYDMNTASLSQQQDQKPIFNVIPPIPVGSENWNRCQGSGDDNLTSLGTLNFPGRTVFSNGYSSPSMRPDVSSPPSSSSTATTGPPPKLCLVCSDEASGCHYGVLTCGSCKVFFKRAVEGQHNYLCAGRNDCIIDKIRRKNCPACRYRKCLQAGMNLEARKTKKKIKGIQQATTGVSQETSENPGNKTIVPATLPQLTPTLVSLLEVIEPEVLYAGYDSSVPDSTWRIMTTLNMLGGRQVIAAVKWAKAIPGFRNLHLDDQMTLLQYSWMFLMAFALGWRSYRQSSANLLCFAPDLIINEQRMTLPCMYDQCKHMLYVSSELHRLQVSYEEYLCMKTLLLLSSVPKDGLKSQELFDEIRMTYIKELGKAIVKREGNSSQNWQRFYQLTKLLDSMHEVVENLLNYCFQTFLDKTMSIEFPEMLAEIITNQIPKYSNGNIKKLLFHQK", "test": "qHTS assay for small molecule agonists of glucocorticoid receptor signaling (AID 588532; active = well fitted curve in the direction sought with a large enough effect in the signal ratio, with a control signal flat; the % refers to the signal ratio)", "details": "HeLa MMTV-bla, beta-lactamase ratio, agonist, 18 h; hits give high values; percent of dexamethasone control, DMSO zero", "method_in_brief": "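Cells were plated and rested 3-5 h at 37 C, compounds were added in titration and incubated 18 h, then CCF4 substrate was loaded for 2 h at RT before reading blue/green fluorescence. EC50 came from Hill-equation fitting.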"}, "[11]": {"target": "Glucocorticoid receptor (Homo sapiens) (UniProt P04150)", "test": "qHTS assay for small molecule antagonists of glucocorticoid receptor signaling (AID 588533; active = well fitted inhibition curve with a large enough effect in the signal ratio, with a control signal flat, not every such curve was filed as active; the % refers to the signal ratio)", "method_in_brief": "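Antagonist-mode qHTS: compound titrations added to GRE-bla HeLa cells, then dexamethasone 2 nM final; 18 h, 37 C. CCF4 FRET fluorescence normalized to dexamethasone and DMSO; IC50 from Hill fit.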"}, "[12]": {"target": "Peroxisome proliferator-activated receptor gamma (Homo sapiens) (UniProt P37231)", "sequence (P37231 whole entry, looked up)": "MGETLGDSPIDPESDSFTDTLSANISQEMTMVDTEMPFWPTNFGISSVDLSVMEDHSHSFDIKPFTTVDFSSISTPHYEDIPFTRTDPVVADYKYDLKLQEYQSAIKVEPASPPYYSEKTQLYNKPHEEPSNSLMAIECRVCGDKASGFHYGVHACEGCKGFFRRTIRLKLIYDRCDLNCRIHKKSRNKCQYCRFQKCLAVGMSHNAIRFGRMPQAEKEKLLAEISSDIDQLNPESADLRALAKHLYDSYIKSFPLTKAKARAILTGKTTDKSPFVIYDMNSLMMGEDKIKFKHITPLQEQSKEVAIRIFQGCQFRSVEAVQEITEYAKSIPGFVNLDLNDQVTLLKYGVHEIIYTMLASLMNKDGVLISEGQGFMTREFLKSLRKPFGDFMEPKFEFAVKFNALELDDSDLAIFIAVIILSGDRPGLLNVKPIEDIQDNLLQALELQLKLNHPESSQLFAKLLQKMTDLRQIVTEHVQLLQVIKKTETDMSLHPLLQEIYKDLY", "test": "qHTS assay for small molecule agonists of peroxisome proliferator-activated receptor gamma signaling (AID 588536; active = well fitted curve in the direction sought with a large enough effect in the signal ratio, with a control signal flat, not every such curve was filed as active; the % refers to the signal ratio)", "method_in_brief": "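This is an agonist-mode beta-lactamase reporter assay in HEK293 PPAR-gamma-UAS-bla cells with 1% charcoal/dextran FBS. Compound titrations ran 16 h at 37 C before CCF4 detection. EC50 and efficacy are Hill fits scaled to 2 uM rosiglitazone (100%) and DMSO basal.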"}, "[13]": {"target": "Peroxisome proliferator-activated receptor gamma (Homo sapiens) (UniProt P37231)", "test": "qHTS assay for small molecule antagonists of peroxisome proliferator-activated receptor gamma signaling (AID 588537; active = well fitted inhibition curve with a large enough effect in the signal ratio, with a control signal flat, not every such curve was filed as active; the % refers to the signal ratio)", "method_in_brief": "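Read-out: CCF4 fluorescence (ex 405, em 460/530 nm) after 2 h at RT. Cells were HEK293 carrying a UAS-bla reporter and treated 16 h at 37 C with compound plus rosiglitazone (50 nM final). Normalized to rosiglitazone and DMSO.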"}, "[14]": {"target": "Vitamin D3 receptor (Homo sapiens) (UniProt P11473)", "sequence (P11473 whole entry, looked up)": "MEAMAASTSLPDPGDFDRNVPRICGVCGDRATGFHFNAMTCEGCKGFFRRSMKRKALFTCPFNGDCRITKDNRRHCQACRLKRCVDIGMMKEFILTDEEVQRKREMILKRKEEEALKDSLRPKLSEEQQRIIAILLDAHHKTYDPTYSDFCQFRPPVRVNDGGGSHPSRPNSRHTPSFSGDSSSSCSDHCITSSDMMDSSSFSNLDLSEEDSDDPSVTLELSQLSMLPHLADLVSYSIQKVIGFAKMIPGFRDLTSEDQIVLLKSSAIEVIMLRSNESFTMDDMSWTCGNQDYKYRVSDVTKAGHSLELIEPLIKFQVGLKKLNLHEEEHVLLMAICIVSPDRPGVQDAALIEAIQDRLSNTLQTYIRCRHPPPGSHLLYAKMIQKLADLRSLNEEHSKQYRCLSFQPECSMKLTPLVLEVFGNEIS", "test": "qHTS assay for small molecule antagonists of vitamin D receptor signaling (AID 588541; calls by dose curve;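 also: receptor activated by calcitriol during compound treatment; series mostly up to about 77 µM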)", "method_in_brief": "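VDR-UAS-bla HEK293T cells in 2% charcoal-stripped FBS were stimulated with 1-alpha,25-dihydroxyvitamin D3 (3 nM final) plus compound for 16 h at 37 C. The beta-lactamase CCF4 readout was normalized to 50 nM agonist and DMSO, and Hill fits gave IC50.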"}, "[15]": {"target": "Thyroid hormone receptor beta (Homo sapiens) (UniProt P10828)", "sequence (P10828 whole entry, looked up)": "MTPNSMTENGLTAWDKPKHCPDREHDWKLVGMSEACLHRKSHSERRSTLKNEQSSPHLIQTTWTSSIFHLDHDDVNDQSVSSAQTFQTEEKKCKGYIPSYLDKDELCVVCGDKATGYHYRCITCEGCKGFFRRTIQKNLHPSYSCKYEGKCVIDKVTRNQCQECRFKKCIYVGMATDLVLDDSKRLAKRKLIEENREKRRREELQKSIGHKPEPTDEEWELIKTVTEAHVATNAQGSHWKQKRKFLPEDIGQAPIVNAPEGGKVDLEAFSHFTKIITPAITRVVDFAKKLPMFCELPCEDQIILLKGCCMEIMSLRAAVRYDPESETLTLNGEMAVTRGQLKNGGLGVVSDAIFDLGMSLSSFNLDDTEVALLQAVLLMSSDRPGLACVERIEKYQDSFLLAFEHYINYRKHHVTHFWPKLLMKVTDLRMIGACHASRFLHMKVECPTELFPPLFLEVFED", "test": "qHTS assay for small molecule agonists of thyroid hormone receptor beta signaling (AID 588545; calls by dose curve)", "method_in_brief": "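Cells (2500/well) were seeded, incubated 4 hrs at 37 C, dosed with a compound series, incubated 18 hrs, loaded with CCF4 dye for 2 hrs at RT, then read for fluorescence. Data were scaled between DMSO (0%) and 10 nM T3 (100%).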"}, "[16]": {"test": "qHTS assay for small molecule agonists of the antioxidant response element (ARE) signaling pathway (AID 651741; active = well fitted activation curve with a large enough effect in the signal ratio; the % refers to the signal ratio)", "method_in_brief": "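HepG2 ARE-bla reporter cells, 2,000/well; 5 h settle at 37 C/5% CO2; compound pin transfer (23 nL, DMSO); 16 h at 37 C; LiveBLAzer B/G FRET substrate, 2 h RT; fluorescence intensity read.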"}, "[17]": {"test": "qHTS assay for small molecule agonists of the antioxidant response element (ARE) signaling pathway measured by Nrf2-dependant transcriptional activity (AID 720636; active = well fitted curve in the direction sought with a large enough effect in the repeat runs; an effect the other way counts as inactive or inconclusive)", "method_in_brief": "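We exposed ARE-luc HepG2 cells, seeded in assay medium with 1% dialyzed FBS and allowed 6 hr to adhere, to test compounds overnight (16 hr, 37 C) before measuring luciferase with ONE-Glo.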"}, "[18]": {"target": "Thyroid hormone receptor beta (Homo sapiens) (UniProt P10828)", "test": "qHTS assay for small molecule antagonists of thyroid hormone receptor beta signaling (AID 588547; active = well fitted inhibition curve with a large enough effect in the signal ratio, with a control signal flat, not every such curve was filed as active; the % refers to the signal ratio; also: series mostly up to about 77 µM)", "details": "TR-UAS-bla HEK293, beta-lactamase ratio, antagonist mode, 18 h", "method_in_brief": "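TR-UAS-bla GripTite HEK293 cells in 2% charcoal/dextran FBS medium; compounds 0.59 nM to 92 uM with T3 at 0.4nM final, 18 h at 37 C. Beta-lactamase read by CCF4 fluorescence (460/530 nm); Hill fits gave IC50 and efficacy.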"}},
  "note": "A number with no mark means an inactive call. Inconclusive results are not listed. Some of the results follow. Where a call stands in place of a potency, no number is given. Calls of active or inactive are those of the source. Unless noted, calls follow the shape of the dose curve; as a rule, active = well fitted curve in the direction sought with a large enough effect; inconclusive = small, poorly fitted or top-dose-only effect, or another doubt; inactive = no such curve, though single readings can be large; an effect the other way counts as inactive or inconclusive.",
  "data": [
    {"smiles": "CCN(C(=O)Cc1nc(N)n[nH]1)C1(C(=O)Nc2ccccc2)CCCCC1", "values": [
      {"measurement": "Potency", "setting": "[1]", "value": "26.7 µM (active)"}
    ]},
    {"smiles": "Oc1ccc(N=Nc2nccs2)c(O)c1", "values": [
      {"measurement": "Potency", "setting": "[1]", "value": "16.8 µM (active)"},
      {"measurement": "outcome", "setting": "[2]", "value": "inactive"}
    ]},
    {"smiles": "COc1ccc(Cc2nnc(NC(=O)Cc3cccs3)s2)cc1", "values": [
      {"measurement": "Potency", "setting": "[1]", "value": "1.19 µM (active)"},
      {"measurement": "Potency", "setting": "[3]", "value": "84.9 µM (active)"},
      {"measurement": "Potency", "setting": "[4]", "value": "19 µM (active)"}
    ]},
    {"smiles": "CSc1nnc(SCc2nc3sc(C(=O)O)c(C)c3c(=O)[nH]2)s1", "values": [
      {"measurement": "Potency", "setting": "[1]", "value": "0.532 µM (active)"},
      {"measurement": "Potency", "setting": "[5]", "value": "inactive"}
    ]},
    {"smiles": "Cn1c2ccccc2c(=O)c2c(=O)n(Cc3ccco3)c(COc3ccccc3)nc21", "values": [
      {"measurement": "Potency", "setting": "[1]", "value": "7.52 µM (active)"},
      {"measurement": "outcome", "setting": "[2]", "value": "inactive"}
    ]},
    {"smiles": "C=C[C@@H]1CN2CC[C@@H]1C[C@@H]2[C@@H](O)c1ccnc2ccc(OC)cc12", "values": [
      {"measurement": "Potency", "setting": "[6]", "value": "inactive"}
    ]},
    {"smiles": "COc1cccc2c(C)c(C(=O)O)[nH]c12", "values": [
      {"measurement": "Potency", "setting": "[1]", "value": "5.97 µM (active)"},
      {"measurement": "outcome", "setting": "[2]", "value": "inactive"}
    ]},
    {"smiles": "CC12CCC3c4ccc(O)cc4CCC3C1CCC2=O", "note": "(configuration not stated)", "values": [
      {"measurement": "Potency", "setting": "[7]", "value": "inactive"}
    ]},
    {"smiles": "CCCCCCCCCCCCCCN", "values": [
      {"measurement": "activation", "setting": "[8]", "value": 2.33, "unit": "%"},
      {"measurement": "outcome", "setting": "[9]", "value": "inactive"},
      {"measurement": "activation", "setting": "[10]", "value": -4.59, "unit": "%"},
      {"measurement": "Potency", "setting": "[11]", "value": "inactive"},
      {"measurement": "outcome", "setting": "[12]", "value": "inactive"},
      {"measurement": "Potency", "setting": "[13]", "value": "inactive"},
      {"measurement": "Potency", "setting": "[14]", "value": "inactive"},
      {"measurement": "Potency", "setting": "[15]", "value": "inactive"},
      {"measurement": "Potency", "setting": "[16]", "value": "inactive"},
      {"measurement": "Potency", "setting": "[17]", "value": "inactive"}
    ]},
    {"smiles": "CCCCCCCCCCCCCCCCCC(N)=O", "values": [
      {"measurement": "activation", "setting": "[8]", "value": 5.45, "unit": "%"},
      {"measurement": "outcome", "setting": "[9]", "value": "inactive"},
      {"measurement": "activation", "setting": "[10]", "value": -6.09, "unit": "%"},
      {"measurement": "Potency", "setting": "[11]", "value": "inactive"},
      {"measurement": "Potency", "setting": "[13]", "value": "inactive"},
      {"measurement": "Potency", "setting": "[15]", "value": "inactive"},
      {"measurement": "activity change % (negative = inhibition)", "setting": "[18]", "value": -14.9, "unit": "%"},
      {"measurement": "Potency", "setting": "[17]", "value": "inactive"}
    ]}
  ]
}
